High-throughput results as filed in PubChem BioAssay.
IL2 activator = qHTS of IL-2 Activators | IL-2 activation reporter assay, cell-based qHTS; stimulated with anti-CD3/CD4/CD28 beads; in transgenic mouse T cells | activation, % (series mostly up to about 46 µM) | 0.065% of 360,000 active | AID 652025, 2013; in the data active means activation above about 50%; inconclusive means mostly about 30% to 49%
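Screening format: compound pinned onto unstimulated transgenic mouse T cells, 60 min incubation, then anti-CD3/anti-CD4/anti-CD28 bead stimulation for 18 hours at 37 degrees C, followed by EGFP and DsRed detection.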
p53 reactivation = qHTS assay for re-activators of p53 using a Luc reporter | H1299 p53-A138V BP100-luciferase reporter, luminescence, 24 h | Potency, µM (top dose mostly 92.2 µM), hits mostly activators | 0.063% of 320,000 active | AID 504706, 2011; further: nearly all actives have a fitted effect of over 45% in size
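p53-null H1299 cells stably carrying temperature-sensitive p53-A138V and a BP100-luciferase reporter were pinned with compounds (4-point, 1:5 series) and held 24 hrs at 37 deg C. Luminescence was read 10 min after detection reagent.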
BRCA1 expr act = qHTS Assay to Identify Small Molecule Activators of BRCA1 Expression. MCF7-BRCA1-FFLuc reporter, luminescence, 48 h; response scale: scaled: vehicle 0%, 10 µM genistein 100%. Potency, µM (series often up to 46.1 µM), actives largely listed as activators. 1.1% of 380,000 active. AID 624202, 2012; further: nearly all actives have a fitted effect of over 80% in size
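Luminescence from a BRCA1-driven firefly luciferase in MCF7 cells was read after 48 h compound exposure at 37 C. Data normalized against DMSO and a 10microM genistein activation control, then curve-fitted across the titration.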
uPA surface inh = qHTS for Inhibitors of Cell Surface uPA Generation; cell surface uPA generation assay, qHTS; Potency, µM (doses to about 38.3 µM), actives largely listed as inhibitors; 0.31% of 330,000 active; AID 540303, 2011; active means well fitted inhibition curve with a large enough effect; inconclusive means small, poorly fitted or top-dose-only effect; inactive means no such curve, though single readings can be large or run the other way; tested in mouse RAW 264.7 cells; further: nearly all actives have a fitted effect of over 55% in size
TCR act = Activators of T cell receptors: qHTS campaign; 330,000 tested, under 10 active; primary human leukocytes, anti-CD3, IL-2 HTRF, 48 h; AID 504894, 2011; Potency, µM (top dose mostly 9.22 µM), most hits filed as activators
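Human primary leukocytes + a-CD3 beads + cpd, 48 hr; IL-2 in supernatant by HTRF (ex 320nm / em 665nm). No co-stimulatory signal supplied.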
Hits are given with their value; - = inactive; ? = inconclusive; . = no result shown. Shown are actives, neighbours in structure and some others; about 1.4% of the full set was active somewhere. Unless noted, the call rests on the fitted dose curve; in most records, active means well fitted curve in the direction sought with a large enough effect; inconclusive means small, poorly fitted or top-dose-only effect, or another doubt; inactive means no such curve, though single readings can be large; an effect the other way counts as inactive or inconclusive.

SMILES	IL2 activator	p53 reactivation	BRCA1 expr act	uPA surface inh	TCR act
COc1cc2c(NC3CCN(C)CC3)nc(N3CCCN(C)CC3)nc2cc1OCCCC(C)C	.	.	-	.	.
COc1ccc(C(=O)CSC(=S)N2CCCCC2)cc1	-	.	3.16µM	.	.
O=C(c1cc2cc(Br)ccc2o1)N1CCCCC1	-	-	4.47µM	-	-
COc1ccc(CCNC(=O)c2cn(C)c3ccc(S(=O)(=O)N(C)C)cc3c2=O)cc1OC	.	.	-	.	.
Cc1ccc(NC(=O)Cn2nnc3ccccc32)cc1	-	?	8.91µM	-	-
COc1cccc(C(=O)NCCSc2ccc(F)cc2)c1	-	-	11.2µM	-	-
CCOC(=O)Cn1c(=O)n(C2CCCCC2)c2nc(-c3ccc(C(C)C)cc3)nc(C(N)=O)c21	.	.	-	.	.
O=C(CCCCn1c(=O)c2ccccc2n(CC(=O)Nc2cccc(F)c2)c1=O)NCc1ccccc1Cl	.	.	-	.	.
Cc1ccc(S(=O)(=O)N(CC(=O)Nc2cccnc2)c2cccc([N+](=O)[O-])c2)cc1	-	-	-	11.2µM	-
Nc1nc(-c2cccc(F)c2)cs1	-	-	11.2µM	-	-
Cn1c(-c2ccccc2)cc2c3no[n+]([O-])c3ccc21	-	7.08µM	-	-	-
CCOc1ccc(NC(=O)Cn2c(=O)c(CNc3ccc(OC)cc3)cc3ccc(OC)cc32)cc1	.	.	-	.	.
O=C(COc1ccc2c(c1)OCO2)Nc1ccccc1C(F)(F)F	-	?	10µM	-	-
O=C(C1CC(c2ccccc2O)=NO1)N1CCCCC1 (centres undefined)	-	?	10µM	-	-
Cc1cc(NC(=O)c2ccc(Cl)cc2)cc(C)c1OCC(=O)N1CCOCC1	-	-	?	3.98µM	-
CC[C@H](C)[C@H]1O[C@]2(CC[C@@H]1C)C[C@@H]1C[C@@H](CC=C(C)[C@@H](O[C@H]3C[C@H](OC)[C@@H](O[C@H]4C[C@H](OC)[C@@H](O)[C@H](C)O4)[C@H](C)O3)[C@@H](C)C=CC=C3CO[C@@H]4[C@H](O)C(C)=C[C@@H](C(=O)O1)[C@]34O)O2	-	.	-	2.5µM	-
Cc1nc(SCC(=O)Nc2nc3ccccc3s2)c(C#N)c(C)c1C	-	-	?	?	-
CCOC(=O)CNC(=O)c1sc(NC(=O)c2cccc(F)c2)nc1C	-	-	8.9µM	-	-
CN1C(=O)/C(=C/c2ccc(OC(=O)c3ccco3)cc2)SC1=S	55.6	-	-	-	-
CCOC(=O)c1oc2nc3c(cc2c1N)CCCC3	-	-	?	-	-
O=C1CC(c2ccccc2)Sc2ccccc2N1Cc1ccccc1F (centres undefined)	.	.	-	.	.
O=C(CSC(=S)N1CCCCC1)c1ccccc1	-	-	-	-	-
Cc1ccc(/C(N)=N/OC(=O)c2ccc(F)cc2)cc1	-	?	10µM	.	-
Nn1c(SCc2ccccc2)nc2ccccc21	-	?	3.16µM	-	-
Cc1cccc(-n2ncc3c(N(C)C4CCCCC4)ncnc32)c1	-	-	-	1.4µM	-
SMILES	IL2 activator	p53 reactivation	BRCA1 expr act	uPA surface inh	TCR act
O=C1S/C(=C\c2cccs2)C(=O)N1c1ccc(O)cc1	-	-	11.2µM	-	-
CC(C)NC(=O)N1CCN(S(=O)(=O)c2ccc3c(ccn3C)c2)CC1	.	.	-	.	.
CC(=O)c1sc(NC(=O)c2ccccc2)nc1-c1ccccc1	-	-	2.82µM	?	-
O=C(Nc1ccon1)c1ccc(N2CCCCC2)c([N+](=O)[O-])c1	-	-	13µM	-	-
c1cn2c(NC3CCCCC3)c(-c3ccc(SC4CCCCC4)cc3)nc2cn1	-	-	-	-	-
Cc1ccc(NC(=O)c2cc(-c3ccccc3)nn2-c2ccccc2)cc1	-	-	-	-	-
O=C(NCc1ccccn1)Nc1cccc(NC(=O)NCc2ccccn2)c1	-	?	?	-	-
CCOC(=O)c1ccc(N/C=C/C(=O)c2ccc(OC)cc2)cc1	-	-	-	-	-
COc1ccc(N/N=C/c2c(C(=O)O)ccc3ccccc23)cc1	-	?	-	10µM	-
Clc1cccc(CSc2ccc(-c3ccco3)nn2)c1	-	-	-	-	.
CC1CCN(C(=O)CSCc2ccc(Cl)cc2)CC1	-	?	2.82µM	-	-
NC(=O)C1CC(=O)N(c2ccc(OCc3ccc(Cl)c(Cl)c3)cc2)C1 (centres undefined)	-	.	10µM	.	.
Cc1ccc(-c2nnc(-c3ccc4ccccc4c3)o2)cc1	-	.	4.47µM	-	-
CC(C)CC(=O)Nc1ccc(Nc2ccccc2)cc1	-	-	-	-	-
C[n+]1ccnc2ccccc21	.	.	-	.	.
CN(c1ncnc2onc(-c3cccc(Cl)c3)c12)C1CCCCC1	.	.	-	.	.
C=CCn1nc(-c2ccccc2)cc1C(=O)OCC	-	.	-	-	-
O=C(Nc1ccc(Cl)cc1)Nc1nnc(SCc2ccccc2)s1	-	28.2µM	?	-	-
O=C(COc1ccc(F)cc1)Nc1nc2c(s1)CCCC2	-	-	13µM	-	-
CN1CCN(C(=O)c2cc(-c3ccccc3)on2)CC1	-	-	7.94µM	-	-
Cc1ccc(CN2C(=O)C3(c4ccccc42)N(c2ccc(C)c(Cl)c2)C(=O)CS3(=O)=O)cc1 (centres undefined)	.	.	-	.	.
Cc1occc1C(=O)NNC(=O)c1ccccc1C(=O)O	-	-	10µM	-	-
CCc1ccccc1NC(=O)CSc1nc2c(oc3ccccc32)c(=O)n1-c1ccccc1	.	.	-	.	.
Cc1ccc2c(Cl)c(C(=O)NCCc3ccccc3)sc2c1	-	?	3.16µM	-	-
Cc1ccc(C(=O)NC2CCCCCCC2)cc1S(=O)(=O)N1CCOCC1	-	-	10µM	-	-
SMILES	IL2 activator	p53 reactivation	BRCA1 expr act	uPA surface inh	TCR act
Cc1cc(NC(=O)c2ccc(Cl)cc2)no1	-	?	3.98µM	?	-
O=C(CCCl)Nc1cccc2cccnc12	.	.	-	.	.
COc1cccc(Cn2c(=O)n(-c3ccc(C)c(F)c3)c(=O)c3sc4ccccc4c32)c1	.	.	-	.	.
Cc1nc(-c2ccc(S(=O)(=O)Nc3cc(Cl)ccc3C)cc2)co1	.	.	-	.	.
COc1ccc(Cn2nnnc2C(c2ccccn2)N2CCN(c3ccc(O)cc3)CC2)cc1 (centres undefined)	.	.	-	.	.
O=[N+]([O-])c1ccccc1/C=C\C=N\N1CCN(c2ccccc2)CC1	-	-	-	?	-
COc1ccc2noc3c2c1C(=O)c1ccccc1-3	-	.	-	10µM	-
Cc1cc([N+](C)(C)C)cc(C)c1/C=C/c1ccnc2ccccc12	.	.	-	.	.
O=C(c1cn(Cc2ccccc2)nc1-c1ccccc1)N1CCN(c2ccccn2)CC1	-	-	-	4.47µM	-
COC(=O)c1sc(NC(=O)c2cc(C)on2)nc1C	-	?	10µM	-	-
Cc1cccc(/C(N)=N/OC(=O)C23CC4CC(CC(C4)C2)C3)c1	-	?	10µM	-	-
N/C(=N\OC(=O)c1ccccc1)c1ccncc1	-	-	-	-	-
CC(Oc1ccc(Cl)cc1Cl)c1nc(-c2ccc(NC(=O)c3ccccn3)cc2)no1 (centres undefined)	-	?	1.3µM	.	-
CCOc1ccc(NC(=O)CCSc2nc(-c3ccc4c(c3)OCO4)cc(C(F)(F)F)n2)cc1	.	.	-	.	.
